A short description of assay [1]: qHTS assay to identify small molecule antagonists of the glucocorticoid receptor (GR) signaling pathway - cell viability counter screen (AID 720693). Also: nearly all actives have a fitted effect of over 55% in size.
The nature of assay [2]: qHTS assay for identifying genotoxic compounds that show differential cytotoxicity against isogenic chicken DT40 cell lines with known DNA damage response pathways - wild type cell line (AID 743012). Also: nearly all actives have a fitted effect of over 60% in size. Also: potency is read from the fitted curve at half-maximal effect. A digest of the protocol:
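Luminescent ATP viability signal (CellTiter-Glo, 30 min RT) recorded after wild type DT40 cells were incubated with compounds for 40 h at 37 C/5% CO2.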

Assay [3] in a line: qHTS assay to identify small molecule antagonists of the androgen receptor (AR) signaling pathway - cell viability counter screen (AID 743033; also: nearly all actives have a fitted effect of over 45% in size).
Assay [4] addresses Androgen receptor (Homo sapiens) (UniProt P10275). In words: qHTS assay to identify small molecule antagonists of the androgen receptor (AR) signaling pathway (AID 743035; active = well fitted inhibition curve with a large enough effect in the signal ratio in the repeat runs, not every such curve was filed as active; the % refers to the signal ratio). A digest of the protocol: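 Quantitative HTS of the Tox21 10K library used HEK293 AR-UAS-bla cells stimulated with R1881 alongside compound for 16 h at 37C, followed by beta-lactamase FRET detection (LiveBLAzer B/G, 2 h, RT).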

The target is the same in assay [5]. In words: qHTS assay to identify small molecule agonists of the androgen receptor (AR) signaling pathway using the MDA cell line (AID 743040; also: nearly all actives have a fitted effect of over 20% in size). The gist of the method:
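Testing was done with the MDA-kb2 AR-luc line, a human breast carcinoma stably transfected with MMTV-luciferase containing AR and GR response elements. Cells were exposed 16 h at 37C before ONE-Glo luminescence detection.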

Assay [6] can be described thus: qHTS assay to identify small molecule antagonists of the androgen receptor (AR) signaling pathway using the MDA cell line - cell viability counter screen (AID 743041; also: nearly all actives have a fitted effect of over 45% in size). The gist of the method: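 Compound exposure lasted 16 h at 37C in MDA-kb2 AR-luc cells stimulated with R1881. Protease-based CellTiter-Fluor reagent was applied for the final 30 min and fluorescence measured.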

The target of assay [7] is Androgen receptor (Homo sapiens) (UniProt P10275). Put plainly: qHTS assay to identify small molecule antagonists of the androgen receptor (AR) signaling pathway using the MDA cell line (AID 743042; also: nearly all actives have a fitted effect of over 55% in size). A digest of the protocol:
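MDA-kb2 breast carcinoma cells carrying MMTV-luciferase (AR/GR responsive) were co-treated with compounds and the agonist R1881 for 16 h at 37C. Inhibition read as ONE-Glo luminescence; CellTiter-Fluor fluorescence measured in parallel for cytotoxicity.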

A short description of assay [8]: qHTS assay to identify small molecule antagonists of the thyroid receptor (TR) signaling pathway - cell viability counter screen (AID 743064). Also: nearly all actives have a fitted effect of over 50% in size. Also: potency is read from the fitted curve at half-maximal effect. The gist of the method: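 In rat pituitary GH3.TRE-Luc reporter cells co-exposed to compound and 1 nM T3 for 23.5 h, cytotoxicity was assessed with CellTiter-Fluor in the same wells, read by fluorescence.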
The nature of assay [9]: qHTS assay to identify small molecule antagonists of the thyroid receptor (TR) signaling pathway (AID 743065). Also: series mostly up to about 70 µM; nearly all actives have a fitted effect of over 55% in size. A digest of the protocol:
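GH3.TRE-Luc rat pituitary cells (two TREs driving luciferase) were dosed with compound, then stimulated with 1 nM T3 (final) for 23.5 h at 37 C. ONE-Glo luminescence was the read-out, with CellTiter-Fluor fluorescence as the cytotoxicity counter-screen.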

Assay [10] deals with thyroid hormone receptor (rat, GH3 cells). Put plainly: qHTS assay to identify small molecule agonists of the thyroid receptor (TR) signaling pathway (AID 743066; calls by dose curve).
In assay [11] the target is Estrogen receptor (Homo sapiens) (UniProt P03372). In words: qHTS assay to identify small molecule antagonists of the estrogen receptor alpha (ER-alpha) signaling pathway (AID 743069; active = well fitted curve in the direction sought with a large enough effect in the signal ratio in the repeat runs, not every such curve was filed as active; the % refers to the signal ratio). A digest of the protocol:
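In this cell-based reporter format, GripTite HEK293 cells harbouring ER-alpha-UAS-bla were grown overnight with 2% charcoal-stripped FBS, dosed with DMSO-dissolved compounds, then challenged with 17beta-estradiol. After 18 hr at 37C, beta-lactamase activity was detected by FRET fluorescence.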

Assay [12] in a line: qHTS assay to identify small molecule antagonists of the estrogen receptor alpha (ER-alpha) signaling pathway - cell viability counter screen (AID 743074; calls by dose curve; also: nearly all actives have a fitted effect of over 45% in size).
For assay [13], the target named is Estrogen receptor (Homo sapiens) (UniProt P03372). Put plainly: qHTS assay to identify small molecule agonists of the estrogen receptor alpha (ER-alpha) signaling pathway (AID 743075; calls by dose curve).
For assay [14] the target is unchanged. In words: qHTS assay to identify small molecule agonists of the estrogen receptor alpha (ER-alpha) signaling pathway using the BG1 cell line (AID 743079). Also: nearly all actives have a fitted effect of over 20% in size. Also: potency is read from the fitted curve at half-maximal effect.
The nature of assay [15]: qHTS assay to identify small molecule antagonists of the estrogen receptor alpha (ER-alpha) signaling pathway using the BG1 cell line (AID 743080; calls by dose curve;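 also: BG1 cells stimulated with 17beta-estradiol alongside compound; series mostly up to about 70 µM; nearly all actives have a fitted effect of over 25% in size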). A digest of the protocol: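 After 5 days in phenol-red-free 10% charcoal-stripped FBS medium, BG1-Luc-4E2 cells were seeded, left 24 h at 37 C, co-treated with compounds and 17beta-estradiol for 21.5 h, then assayed for viability and luciferase.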

Assay [16] is described as follows: qHTS assay to identify small molecule antagonists of the estrogen receptor alpha (ER-alpha) signaling pathway using the BG1 cell line - cell viability counter screen (AID 743081).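 Also: compound given together with 17beta-estradiol as the ER stimulus; nearly all actives have a fitted effect of over 45% in size.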 Also: potency is read from the fitted curve at half-maximal effect.
The target of a further assay is Aromatase (Homo sapiens) (UniProt P11511). In words: qHTS assay to identify aromatase inhibitors (AID 743083). Also: nearly all actives have a fitted effect of over 55% in size. Also: potency is read from the fitted curve at half-maximal effect.
Assay [17] in a line: qHTS assay for identifying genotoxic compounds that show differential cytotoxicity against isogenic chicken DT40 cell lines with known DNA damage response pathways - Rad54/Ku70 mutant cell line (AID 743015). Also: nearly all actives have a fitted effect of over 60% in size. Also: potency is read from the fitted curve at half-maximal effect.
A short description of assay [18]: qHTS assay for identifying genotoxic compounds that show differential cytotoxicity against isogenic chicken DT40 cell lines with known DNA damage response pathways - Rev3 mutant cell line (AID 743014). Also: nearly all actives have a fitted effect of over 55% in size. Also: potency is read from the fitted curve at half-maximal effect.
Assay [19] concerns the target Androgen receptor (Homo sapiens) (UniProt P10275). In words: qHTS assay to identify small molecule agonists of the androgen receptor (AR) signaling pathway (AID 743036; active = well fitted activation curve with a large enough effect in the signal ratio in the repeat runs, with a control signal flat, not every such curve was filed as active; the % refers to the signal ratio). A digest of the protocol:
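Cell-based FRET reporter assay: HEK293 line with a UAS-beta-lactamase construct, compounds added in DMSO, 16 h exposure at 37C, then 2 h substrate step at room temperature and fluorescence intensity read.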

Results filed as inconclusive are left out. Some compounds were tested as several samples or in several runs, with calls that do not always agree. Calls of active or inactive are those of the source. Unless noted, calls follow the shape of the dose curve; as a rule, active = well fitted curve in the direction sought with a large enough effect in the repeat runs; inconclusive = weak or mixed curves; inactive = no such curve, though single readings can be large; an effect the other way counts as inactive or inconclusive.

Chain of Estrogen receptor (Homo sapiens) (P03372 whole entry, looked up): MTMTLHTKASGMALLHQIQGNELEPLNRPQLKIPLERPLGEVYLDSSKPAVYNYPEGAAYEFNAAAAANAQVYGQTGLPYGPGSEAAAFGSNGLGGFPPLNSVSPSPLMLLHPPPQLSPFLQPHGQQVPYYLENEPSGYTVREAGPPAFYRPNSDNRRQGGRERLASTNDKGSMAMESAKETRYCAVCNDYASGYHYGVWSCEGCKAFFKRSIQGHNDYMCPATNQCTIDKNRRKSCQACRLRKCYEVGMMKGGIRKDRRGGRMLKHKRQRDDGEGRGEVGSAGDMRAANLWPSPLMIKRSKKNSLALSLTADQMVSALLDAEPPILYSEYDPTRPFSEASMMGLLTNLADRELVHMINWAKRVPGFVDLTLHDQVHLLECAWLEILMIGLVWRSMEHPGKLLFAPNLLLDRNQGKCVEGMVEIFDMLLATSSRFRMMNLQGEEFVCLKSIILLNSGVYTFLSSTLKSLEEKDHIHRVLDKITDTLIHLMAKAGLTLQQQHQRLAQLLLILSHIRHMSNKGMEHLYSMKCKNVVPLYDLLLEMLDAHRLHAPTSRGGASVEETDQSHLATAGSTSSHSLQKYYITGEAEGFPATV
Chain of Aromatase (Homo sapiens) (P11511 whole entry, looked up): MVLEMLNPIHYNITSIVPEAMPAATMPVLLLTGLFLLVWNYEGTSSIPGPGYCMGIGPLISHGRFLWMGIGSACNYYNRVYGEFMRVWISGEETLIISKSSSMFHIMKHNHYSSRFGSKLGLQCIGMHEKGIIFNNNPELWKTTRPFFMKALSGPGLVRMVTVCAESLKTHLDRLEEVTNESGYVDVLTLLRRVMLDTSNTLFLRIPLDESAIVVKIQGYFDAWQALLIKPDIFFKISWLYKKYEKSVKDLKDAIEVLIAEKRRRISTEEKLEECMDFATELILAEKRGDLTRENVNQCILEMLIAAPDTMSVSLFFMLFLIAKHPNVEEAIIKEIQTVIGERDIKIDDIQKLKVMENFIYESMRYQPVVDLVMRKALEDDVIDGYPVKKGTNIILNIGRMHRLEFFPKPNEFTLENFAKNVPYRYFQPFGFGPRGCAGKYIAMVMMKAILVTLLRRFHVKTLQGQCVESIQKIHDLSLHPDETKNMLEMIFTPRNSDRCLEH
Chain of Androgen receptor (Homo sapiens) (P10275 whole entry, looked up): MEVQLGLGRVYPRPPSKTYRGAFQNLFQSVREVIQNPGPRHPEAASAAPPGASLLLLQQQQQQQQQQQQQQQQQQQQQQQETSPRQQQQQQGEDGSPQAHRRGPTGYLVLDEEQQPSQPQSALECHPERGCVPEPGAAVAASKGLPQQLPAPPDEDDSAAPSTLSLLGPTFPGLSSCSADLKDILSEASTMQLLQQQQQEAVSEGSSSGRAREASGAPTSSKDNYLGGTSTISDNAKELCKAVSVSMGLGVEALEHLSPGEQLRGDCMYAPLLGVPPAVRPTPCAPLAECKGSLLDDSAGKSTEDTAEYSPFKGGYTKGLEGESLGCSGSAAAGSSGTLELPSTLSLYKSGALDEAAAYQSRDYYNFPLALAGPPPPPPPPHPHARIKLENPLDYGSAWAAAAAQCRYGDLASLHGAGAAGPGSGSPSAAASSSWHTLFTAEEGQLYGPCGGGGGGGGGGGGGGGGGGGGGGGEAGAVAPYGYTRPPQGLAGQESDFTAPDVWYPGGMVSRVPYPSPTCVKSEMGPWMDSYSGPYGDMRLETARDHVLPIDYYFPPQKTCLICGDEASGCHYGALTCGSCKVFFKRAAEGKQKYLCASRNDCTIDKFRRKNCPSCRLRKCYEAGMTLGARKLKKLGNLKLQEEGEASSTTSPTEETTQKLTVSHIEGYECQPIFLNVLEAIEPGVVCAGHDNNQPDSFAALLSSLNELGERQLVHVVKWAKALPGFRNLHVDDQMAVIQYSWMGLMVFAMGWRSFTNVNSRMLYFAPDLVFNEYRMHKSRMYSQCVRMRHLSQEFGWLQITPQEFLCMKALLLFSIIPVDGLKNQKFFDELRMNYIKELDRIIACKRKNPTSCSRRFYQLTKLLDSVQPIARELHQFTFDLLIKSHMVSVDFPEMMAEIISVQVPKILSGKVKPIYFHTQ

Take `c1ccc2c(c1)OCC(CN1CCCCC1)O2` (stereo unspecified): the Potency entry in [1], in assay [2], in [3], in assay [4], in [5] and in [6] was “inactive” throughout. Besides, the Potency entry in assay [7], in assay [8], in [9], in assay [10], in assay [11] and in assay [12] was “inactive” in each case. For the same compound, the Potency result (in [13]; in [14]; in [15]; in assay [16]; in the assay with Aromatase (Homo sapiens)) was “inactive” throughout.
Consider `CC(C)C[C@@H](NC(=O)[C@@H](O)[C@H](N)Cc1ccccc1)C(=O)O`, for which the Potency entry in [1], in assay [2], in assay [17], in assay [3], in assay [6] and in assay [9] was “inactive” each time. The Potency result (in assay [10]; in assay [13]; in assay [14]; in assay [15]; in the assay with Aromatase (Homo sapiens)) was “inactive” in each case. In addition, the Potency is 1.68 µM (active) in assay [8] and 2.37 µM (active) in [16].
As to `O=C1CCC/C=C\CCCCCCCCCC1`, the Potency result in assay [1], in [2], in assay [6], in assay [10], in assay [12] and in assay [16] was “inactive” each time. The Potency with Aromatase (Homo sapiens) was 30.6 µM (active).
Turning to `O=C1c2c(O)cccc2[C@H]([C@@H]2O[C@H](CO)[C@@H](O)[C@H](O)[C@H]2O)c2cc(CO)cc(O)c21`, the Potency result in [1], in assay [18], in [17], in assay [3], in [6] and in assay [8] was “inactive” in each case. Moreover, the Potency result in [9], in assay [10], in assay [11], in [12], in assay [13] and in assay [15] was “inactive” each time. For the same compound, the Potency result (in assay [16]; with Aromatase (Homo sapiens)) was “inactive” in each case. The Potency in assay [14] was 13.3 µM (active) and inactive.
For `Nc1cc(Cl)c(NC2=NCCN2)c(Cl)c1`, the Potency entry in assay [1], in assay [2], in assay [17], in assay [3], in [6] and in [9] was “inactive” each time. Also, the Potency result in assay [10], in assay [11], in assay [12], in [13], in [14] and in [15] was “inactive” each time. The Potency result (in [16]; in the assay with Aromatase (Homo sapiens)) was “inactive” throughout.
Consider `C[C@@H]1C[C@H]2[C@@H]3C[C@H](F)C4=CC(=O)C=C[C@]4(C)[C@@]3(Cl)[C@@H](O)C[C@]2(C)[C@H]1C(=O)COC(=O)C(C)(C)C`, for which the Potency result in [1], in [2], in assay [17], in [3], in assay [6] and in [8] was “inactive” in each case. Also, the Potency entry in assay [9], in assay [10], in assay [12], in assay [13], in [14] and in [16] was “inactive” each time. Also, the Potency result in the assay with Aromatase (Homo sapiens) was “inactive”.
As to `c1ccc(-c2ccc(C(c3ccccc3)n3ccnc3)cc2)cc1` (stereo unspecified), the Potency entry in assay [1], in [3], in assay [6], in assay [12], in [14] and in assay [15] was “inactive” throughout. For the same compound, the Potency result in assay [16] was “inactive”. Besides, the values for the Potency (in [2]; in [17]; with Aromatase (Homo sapiens)) were 10.6 µM (active), 11.9 µM (active) and 0.75 µM (active), respectively.
`CO/N=C(\C(=O)N[C@@H]1C(=O)N2C(C(=O)[O-])=C(C[n+]3cccc4c3CCC4)CS[C@H]12)c1csc(N)n1`: the Potency result in assay [1], in assay [18], in [17], in assay [3], in assay [6] and in assay [8] was “inactive” each time. The Potency result in assay [9], in [10], in assay [11], in assay [12], in [13] and in [14] was “inactive” each time. In addition, the Potency entry (in [15]; in [16]; with Aromatase (Homo sapiens)) was “inactive” each time.
For `Cc1cn([C@H]2C[C@H](O)[C@@H](CO)O2)c(=O)[nH]c1=O`, the Potency entry in assay [1], in [2], in assay [17], in assay [6], in [11] and in assay [12] was “inactive” each time. Further, the Potency result (in [13]; in assay [14]; in [15]; in assay [16]; with Aromatase (Homo sapiens)) was “inactive” each time.
On to `N#Cc1c(N(CC(=O)O)CC(=O)O)sc(C(=O)O)c1CC(=O)O`, for which the Potency result in assay [1], in [2], in assay [17], in [3], in assay [6] and in [8] was “inactive” throughout. The Potency entry in assay [10], in assay [11], in assay [12], in [13], in [15] and in [16] was “inactive” in each case. For the same compound, the Potency result with Aromatase (Homo sapiens) is “inactive”.
In the case of `C[Se]CC[C@H](N)C(=O)O`, the Potency entry in assay [1], in assay [2], in [17], in [6], in assay [8] and in assay [9] was “inactive” throughout. Moreover, the Potency entry (in assay [10]; in assay [11]; in assay [12]; in assay [13]; in [14]; with Aromatase (Homo sapiens)) was “inactive” each time.
As for `CO/N=C(\C(=O)N[C@@H]1C(=O)N2C(C(=O)O)=C(C[N+]3(C)CCCC3)CS[C@H]12)c1csc(N)n1`, the Potency entry in assay [1], in [18], in [17], in assay [3], in [5] and in assay [6] was “inactive” in each case. The Potency entry in [7], in assay [8], in assay [10], in assay [11], in assay [12] and in [13] was “inactive” in each case. Further, the Potency entry (in assay [14]; in assay [15]; in [16]; with Aromatase (Homo sapiens)) was “inactive” each time.
`CC12CCC(C1)C(C)(C)C2=O` (stereo unspecified): the Potency entry in assay [1], in [18], in assay [17], in [19], in assay [5] and in assay [6] was “inactive” each time. For the same compound, the Potency result in assay [7], in assay [9], in assay [10], in assay [11], in assay [12] and in [13] was “inactive” in each case. Moreover, the Potency entry (in assay [14]; in [15]; in assay [16]; with Aromatase (Homo sapiens)) was “inactive” each time.
On to `C=CC1=C(C(=O)O)N2C(=O)[C@@H](NC(=O)/C(=N\O)c3csc(N)n3)[C@H]2SC1` (stereo in doubt), for which the Potency entry in [1], in [18], in assay [17], in assay [19], in [5] and in [6] was “inactive” throughout. In addition, the Potency result in [7], in assay [8], in assay [9], in assay [10], in [11] and in assay [12] was “inactive” in each case. For the same compound, the Potency entry (in assay [13]; in assay [14]; in assay [15]; in assay [16]; with Aromatase (Homo sapiens)) was “inactive” throughout.
For `O=C1OC(=O)c2cc(-c3ccc4c(c3)C(=O)OC4=O)ccc21`, the Potency result in assay [1], in assay [6], in assay [8], in assay [9], in assay [10] and in [11] was “inactive” throughout. The Potency result (in [13]; in [14]; in [15]; in assay [16]; with Aromatase (Homo sapiens)) was “inactive” each time. Moreover, the Potency in assay [18] and in assay [17] was 54.5 µM (active) each time.
As for `CCCCCCCCCC(=O)NO`, the Potency entry in assay [1], in assay [17], in [3], in assay [6], in [8] and in assay [9] was “inactive” in each case. For the same compound, the Potency result in assay [10], in assay [11], in assay [12], in assay [13], in assay [14] and in assay [15] was “inactive” in each case. Moreover, the Potency entry (in assay [16]; in the assay with Aromatase (Homo sapiens)) was “inactive” in each case.

The values are drawn from PubChem BioAssay (Tox21).
